Inconclusive results are not listed. Active and inactive are the calls of the source. Unless noted, the call rests on the fitted dose curve; in most records, active means well fitted curve in the direction sought with a large enough effect; inconclusive means small, poorly fitted or top-dose-only effect, or another doubt; inactive means no such curve, though single readings can be large; an effect the other way counts as inactive or inconclusive.
How the values were obtained:
[1] = molecular target: DNA repair nuclease/redox regulator APEX1 (Homo sapiens) (UniProt P27695); test: qHTS Validation Assay for Inhibitors of the Human Apurinic/apyrimidinic Endonuclease 1 (APE1) (AID 1705;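 further: TAMRA fluorescence gain over two minutes as APE1 cuts a quenched THF abasic duplex; on the % scale 0 is the no-effect control and ±100 the full control effect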)
How it was run: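 Human APE1 was preincubated with compound for 15 min at room temperature, then 50 nM (final) THF-abasic double-stranded DNA substrate bearing 5'-TAMRA and 3'-BHQ-2 was added. Incision-driven fluorescence rise (ex 525/em 598 nm) was read kinetically.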

[2] = Counterscreen for APE1 Inhibitors: Fluorescent Dye Displacement Validation Assay (AID 1707);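 further: plate controls were ThO with dsDNA and no compound for no effect and ThO without dsDNA for full effect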
How it was run: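 Signal: ThO fluorescence (ex 480 nm/em 540 nm) on binding 50 nM dsDNA; displacement by test compound reduces it. Conditions: 250 nM dye, 50 mM Tris-HCl pH7.5, 2 mM MgCl2, 50mM NaCl, 0.01% Tween-20.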

[3] = qHTS for differential inhibitors of proliferation of Plasmodium falciparum line 7G8 (AID 1815);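 further: parasite growth measured after three days of incubation; plate controls were vehicle wells for no effect and reference inhibitor wells for full effect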
[4] = qHTS for differential inhibitors of proliferation of Plasmodium falciparum line GB4 (AID 1816); details: Potency: Plasmodium falciparum GB4 proliferation inhibition;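 further: parasite growth measured after 72 h incubation; 0% = vehicle DMSO and -100% = reference inhibitor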
[5] = qHTS for differential inhibitors of proliferation of Plasmodium falciparum line 3D7 (AID 1876);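 further: parasite growth measured after three days of culture; 0% = vehicle wells and -100% = reference inhibitor wells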
[6] = qHTS for differential inhibitors of proliferation of Plasmodium falciparum line D10 (AID 1877);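 further: parasites grown with compound for 72 h before DNA staining; plate controls were vehicle wells for no effect and reference inhibitor wells for full effect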
[7] = qHTS for differential inhibitors of proliferation of Plasmodium falciparum line Dd2 (AID 1882); details: Potency: Plasmodium falciparum Dd2 proliferation inhibition;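 further: plate controls were DMSO vehicle for no effect and 0.29 µM artemisinin for full effect; nearly all actives have a fitted effect of over 65% in size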
How it was run: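 RBC culture, 0.3% parasitemia / 2.5% Hct final; cpd added by pin tool in DMSO; 72 h, 37 C, 5% CO2; lysis buffer + SYBR Green I, o/n RT dark; FI 485/535; norm. to artemisinin 0.29 uM and DMSO.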

[8] = qHTS for differential inhibitors of proliferation of Plasmodium falciparum line W2 (AID 1883); details: Potency: Plasmodium falciparum W2 proliferation inhibition;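 further: parasites grown with compound for 72 h before lysis and staining; 0% = vehicle wells and -100% = control inhibitor wells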
[9] = qHTS for differential inhibitors of proliferation of Plasmodium falciparum line HB3 (AID 1886); details: Potency: Plasmodium falciparum HB3 proliferation inhibition;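 further: parasites grown with compound for 72 h before SYBR Green readout; plate controls were vehicle for no effect and reference inhibitor for full effect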
[10] = molecular target: Ferritin light chain (Equus caballus) (UniProt P02791); test: qHTS Validation Assay for Identification of Novel General Anesthetics (AID 2323); further: on the % scale 0 is the no-effect control and ±100 the full control effect
How it was run: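 Competitive displacement of profluorescent 1-aminoanthracene (1-AMA, 50% saturated solution in PBS) from 10 uM horse-spleen apoferritin. Compounds incubated 10 min at room temperature; fluorescence read at 380 nm excitation/535 nm emission, normalized to free 1-AMA and complex, fitted with four-parameter Hill equation.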

[11] = molecular target: ATP-dependent DNA helicase Q1 (Homo sapiens) (UniProt P46063); test: qHTS Validation Assay for Inhibitors of RecQ-Like Dna Helicase 1 (RECQ1) (AID 2353);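 further: plate controls were DMSO vehicle for no effect and enzyme-free control for full effect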
How it was run: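 RECQ1T1 50 nM; forked duplex (20 bp + 30-nt ss tails) 200 nM, ATP 2 mM final; pH 8.0, 2 mM MgCl2, 2.5 ug/ml poly(dI-dC); 15 min compound preincubation; discontinuous kinetic read over 2 h at RT.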

[12] = Validation screen for inhibitors of Lassa infection (AID 463096; calls by dose curve; further: on the % scale 0 is the no-effect control and ±100 the full control effect)
[13] = Validation screen for small molecules that induce DNA re-replication in MCF 10A normal breast cells (AID 463097); further: 0% is about no effect; nearly all actives have a fitted effect of over 60% in size
How it was run: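 Readout: Hoechst nuclear fluorescence intensity, 405 ex / 500-530 em, by scanning plate imager; re-replication scored as increase in nuclei with elevated DNA content. Cells exposed to compound 48 hr, 37 C, 5% CO2 beforehand.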

[14] = Quantitative high throughput screen for delayed death inhibitors of the malarial parasite plastid, 96 hour incubation (AID 488745);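 further: luciferase-expressing P. falciparum in erythrocytes at 2% hematocrit and 0.1% parasitemia; on the % scale 0 is the no-effect control and ±100 the full control effect; nearly all actives have a fitted effect of over 70% in size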
How it was run: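 Luciferase-expressing P. falciparum, infected RBCs 2% Hct/0.1% parasitemia (final); 96 h cpd exposure, 37 C, 5% CO2; RPMI 1640 + 0.5% Albumax, bicarbonate, gentamycin. Readout: luminescence loss = growth inhibition.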

[15] = Quantitative high throughput screen for delayed death inhibitors of the malarial parasite plastid, 48 hour incubation (AID 488752); further: on the % scale 0 is the no-effect control and ±100 the full control effect; nearly all actives have a fitted effect of over 65% in size
How it was run: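 Luciferase-expressing P. falciparum in RBCs, 2% Hct, 0.1% parasitemia final; RPMI 1640 + 0.5% Albumax; 48 h, 37 C, 5% CO2; luminescence readout, signal drop = growth inhibition.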

[16] = molecular target: M-phase phosphoprotein 8 (Homo sapiens) (UniProt Q99549); test: qHTS Validation Assay for Inhibitors for MPP8 Chromodomain Interactions with Methylated Histone Tails (AID 488949);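 further: AlphaScreen signal from MPP8 chromodomain bound to biotinylated H3K9me3 peptide; top concentration of the series differs between compounds; on the % scale 0 is the no-effect control and ±100 the full control effect; nearly all actives have a fitted effect of over 55% in size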
How it was run: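 MPP8 (50 nM) was preincubated with biotinylated H3(1-18)K9me3 peptide (50 nM) in PBS pH 7.4, 0.01% Tween-20 for 30 min at room temperature, then with compounds for 30 min; binding was detected by AlphaScreen.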

[17] = molecular target: Transient receptor potential cation channel subfamily V member 1 (Homo sapiens) (UniProt Q8NER1); test: HTS Assay for Compounds that Act as Enhancers of the Vanilloid Receptor 1 (AID 488979); further: 0% is about no effect
How it was run: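 TRPV1-expressing cells loaded with Fluo-8 calcium dye; compounds added and calcium influx read kinetically for 3 min (agonist phase), then capsaicin at EC20 added and read 2 min more for enhancement. Fluorescence ex 480/em 520 nm.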

[18] = molecular target: Thyrotropin receptor (Homo sapiens) (UniProt P16473); test: qHTS Assay for Antagonists of the Thyroid Stimulating Hormone Receptor (AID 488980); further: 0% is about no effect
How it was run: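 HEK293 cells transfected with human TSHR, suspended in HEPES-buffered HBSS with 70 uM RO 20-1724, were treated with compounds plus TSH at EC80 (4 nM final). cAMP was measured by competitive HTRF (cryptate anti-cAMP antibody, cAMP-d2 acceptor).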

[19] = molecular target: ATP-dependent 6-phosphofructokinase (Trypanosoma brucei brucei) (UniProt O15648); test: qHTS Assay to Find Inhibitors of T. brucei phosphofructokinase: hit validation (AID 492961);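 further: luminescence reports ADP formed as PFK phosphorylates fructose-6-phosphate with ATP; on the % scale 0 is the no-effect control and ±100 the full control effect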
How it was run: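 PFK 1.25 nM, F6P 0.5 mM, ATP 0.1 mM, MgCl2 5 mM, 0.1 M TEA pH 8.0, Tween20 0.01%, BSA 0.1%; 45 min RT. ADP-Glo two-step detection, luminescence. qHTS titration; curve fitting with curve-class categorization.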

[20] = molecular target: Thyrotropin-releasing hormone receptor (Homo sapiens) (UniProt P34981); test: qHTS for Small Molecule Agonists and Allosteric Enhancers of Human TRH Receptor: Validation Screen for Agonists (AID 493127;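 active means calcium activation more than 3 SD above the typical response in the agonist read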;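 further: intracellular calcium rise by fluo-8 fluorescence before TRH EC20 addition; 0% is about no effect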); details: TRH receptor agonist cell assay; at 2 µM; hits give high values
How it was run: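 Read-out: intracellular calcium release measured kinetically by FDSS (fluo-8, ex 480/em 530 nm), 1 reading/s after a 10-cycle baseline. TRHR cells, 2000/well, cultured 18 h at 33.5C, dye-loaded at room temp. Compound-evoked positive calcium signal flags agonists.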

[21] = molecular target: Galactokinase (Homo sapiens) (UniProt P51570); test: qHTS Validation Assay for Inhibitors of Human Galactokinase (GALK) (AID 493189); further: 0% is about no effect
How it was run: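 GALK (5 nM) with 35 uM ATP and 100 uM galactose in HEPES pH8.0, MgCl2, NaCl, DTT, BSA; 1 h at room temperature. Residual ATP read by Kinase-Glo Plus luminescence after 10 min.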

[22] = molecular target: Ubiquitin carboxyl-terminal hydrolase 1 (Homo sapiens) (UniProt O94782); test: Inhibitors of USP1/UAF1: Pilot qHTS (AID 504865);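 further: rhodamine fluorescence freed from ubiquitin-rhodamine substrate followed over time; top concentration of the series differs between compounds; on the % scale 0 is the no-effect control and ±100 the full control effect; nearly all actives have a fitted effect of over 35% in size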
How it was run: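 USP1/UAF1 complex (1nM) preincubated with compound 15 min at room temperature, then Ub-Rho substrate (150nM final) added. Fluorescence read kinetically at 480/540 nm, 6 reads every 60 seconds. Buffer: 50mM HEPES pH 7.8, 0.5mM EDTA, 0.1 mg/ml BSA, 1mM TCEP, 0.01% Tween-20.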

[23] = molecular target: Luciferin 4-monooxygenase (Photinus pyralis) (UniProt P08659); test: Biochemical firefly luciferase enzyme assay for NPC (AID 624030);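 further: purified P. pyralis luciferase at 10 nM with luciferin and ATP substrate; 0% = DMSO and -100% = full luciferase inhibition by PTC124 control; nearly all actives have a fitted effect of over 70% in size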
How it was run: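 Counter-screen for direct inhibition of the luciferase enzyme by approved-drug library compounds, run at 10 nM enzyme in 50 mM Tris acetate (final). Luminescence was read within 5 min of enzyme-buffer addition and normalized to PTC124 versus DMSO (0%).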

[24] = S16 Schwann cell viability assay (CellTiter-Glo assay) (AID 624031);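 further: native untransfected S16 rat Schwann cells; cellular ATP luminescence as a viability measure; plate controls were DMSO-treated cells for no effect and cell-free wells for full effect; nearly all actives have a fitted effect of over 70% in size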
How it was run: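 Rat S16 Schwann cells without reporter constructs received compound or DMSO for 24 h at 37 °C under 5% CO2. Cellular ATP was then quantified by CellTiter-Glo luminescence, with vehicle wells defined as 0% activity and cell-free wells as reference.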

[25] = S16 Schwann cell PMP22 intronic element firefly luciferase assay (AID 624032);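 further: plate controls were DMSO for no effect and PTC124 positive control mean for full effect; nearly all actives have a fitted effect of over 30% in size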
How it was run: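 Rat S16 Schwann cells stably carrying a PMP22 intronic element-driven Fluc reporter were seeded overnight, then exposed to compounds for 24 h at 37 °C. Luminescence was normalized to PTC124 (positive control) and DMSO (0% activity).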

[26] = S16 Schwann cell PMP22 intronic element beta-lactamase assay (AID 624044; calls by dose curve;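 further: 0% = DMSO and -100% = potassium clavulanate positive control; nearly all actives have a fitted effect of over 15% in size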); details: S16 rat Schwann cells, PMP22 element beta-lactamase FRET, 24 h; ratio activity, negative = inhibition: at 38.3 µM (top of the series) unless noted
How it was run: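 Beta-lactamase reporter under a PMP22 intronic regulatory element in stable S16 rat Schwann cells; 24 h compound exposure. 460 nm blue signal normalized between DMSO (0%) and potassium clavulanate, with 535 nm FRET tracking viability; curves classed by r2 and response.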

[27] = qHTS profiling for inhibitors of Plasmodium falciparum proliferation (AID 504749);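 further: 0% = DMSO vehicle and full inhibition = artemisinin control; nearly all actives have a fitted effect of over 60% in size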; details: P. falciparum in erythrocytes, SYBR Green DNA, 72 h, at 28.7 µM (top of the series)
How it was run: (§1)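 Fluorescence of SYBR Green-bound parasite DNA, read at 485/535 nm, served as the growth measure. Infected erythrocytes were cultured with compound 72 h; artemisinin (0.29 uM) and DMSO wells defined the normalization range.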

[28] = test system: 3D7; test: as above; details: P. falciparum in erythrocytes, SYBR Green DNA, 72 h; series mostly up to 28.7 µM
How it was run: as §1

[29] = test system: 7G8; test: as above; details: P. falciparum in erythrocytes, SYBR Green DNA, 72 h; series mostly up to 12.8 µM
How it was run: as §1

[30] = test system: AA1029; test: as above; details: P. falciparum in erythrocytes, SYBR Green DNA, 72 h; series mostly up to 28.7 µM
How it was run: as §1

[31] = test system: AS120; test: as above; details: P. falciparum in erythrocytes, SYBR Green DNA, 72 h; series mostly up to 28.7 µM
How it was run: as §1

[32] = test system: ATS189; test: as above; details: P. falciparum in erythrocytes, SYBR Green DNA, 72 h; series mostly up to 28.7 µM
How it was run: as §1

[33] = test system: ATS95; test: as above; details: P. falciparum in erythrocytes, SYBR Green DNA, 72 h; series mostly up to 28.7 µM
How it was run: as §1

[34] = test system: C2A; test: as above; details: P. falciparum in erythrocytes, SYBR Green DNA, 72 h; series mostly up to 28.7 µM
How it was run: as §1

[35] = test system: CP185; test: as above; details: P. falciparum in erythrocytes, SYBR Green DNA, 72 h; series mostly up to 28.7 µM
How it was run: as §1

[36] = test system: CP191; test: as above; details: P. falciparum in erythrocytes, SYBR Green DNA, 72 h; series mostly up to 28.7 µM
How it was run: as §1

[37] = test system: CP192; test: as above; details: P. falciparum in erythrocytes, SYBR Green DNA, 72 h; series mostly up to 28.7 µM
How it was run: as §1

[38] = test system: CP194; test: as above; details: P. falciparum in erythrocytes, SYBR Green DNA, 72 h; series mostly up to 28.7 µM
How it was run: as §1

[39] = test system: CP201; test: as above; details: P. falciparum in erythrocytes, SYBR Green DNA, 72 h; series mostly up to 28.7 µM
How it was run: as §1

[40] = test system: CP203; test: as above; details: P. falciparum in erythrocytes, SYBR Green DNA, 72 h; series mostly up to 28.7 µM
How it was run: as §1

[41] = test system: CP211; test: as above; details: P. falciparum in erythrocytes, SYBR Green DNA, 72 h; series mostly up to 28.7 µM
How it was run: as §1

Ubiquitin carboxyl-terminal hydrolase 1 (Homo sapiens), sequence (O94782 whole entry, looked up): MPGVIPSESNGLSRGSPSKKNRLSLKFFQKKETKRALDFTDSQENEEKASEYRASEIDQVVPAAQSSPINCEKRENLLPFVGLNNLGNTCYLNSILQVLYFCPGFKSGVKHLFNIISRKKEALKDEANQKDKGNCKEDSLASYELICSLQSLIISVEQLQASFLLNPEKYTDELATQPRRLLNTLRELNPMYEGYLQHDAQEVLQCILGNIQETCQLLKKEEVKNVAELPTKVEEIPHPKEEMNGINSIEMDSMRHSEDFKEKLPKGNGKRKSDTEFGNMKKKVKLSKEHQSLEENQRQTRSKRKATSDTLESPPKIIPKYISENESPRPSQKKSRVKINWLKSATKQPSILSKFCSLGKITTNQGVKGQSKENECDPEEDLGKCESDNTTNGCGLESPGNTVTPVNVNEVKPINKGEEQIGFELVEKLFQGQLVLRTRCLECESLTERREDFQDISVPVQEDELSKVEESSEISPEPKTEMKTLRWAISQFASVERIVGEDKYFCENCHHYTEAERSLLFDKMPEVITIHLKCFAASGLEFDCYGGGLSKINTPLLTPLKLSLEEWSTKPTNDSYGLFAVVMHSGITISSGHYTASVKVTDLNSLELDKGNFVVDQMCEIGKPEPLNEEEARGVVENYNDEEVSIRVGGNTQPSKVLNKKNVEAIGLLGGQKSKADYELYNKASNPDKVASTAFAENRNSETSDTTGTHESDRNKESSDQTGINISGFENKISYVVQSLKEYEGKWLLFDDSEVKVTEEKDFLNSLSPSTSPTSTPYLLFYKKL
Transient receptor potential cation channel subfamily V member 1 (Homo sapiens), sequence (Q8NER1 whole entry, looked up): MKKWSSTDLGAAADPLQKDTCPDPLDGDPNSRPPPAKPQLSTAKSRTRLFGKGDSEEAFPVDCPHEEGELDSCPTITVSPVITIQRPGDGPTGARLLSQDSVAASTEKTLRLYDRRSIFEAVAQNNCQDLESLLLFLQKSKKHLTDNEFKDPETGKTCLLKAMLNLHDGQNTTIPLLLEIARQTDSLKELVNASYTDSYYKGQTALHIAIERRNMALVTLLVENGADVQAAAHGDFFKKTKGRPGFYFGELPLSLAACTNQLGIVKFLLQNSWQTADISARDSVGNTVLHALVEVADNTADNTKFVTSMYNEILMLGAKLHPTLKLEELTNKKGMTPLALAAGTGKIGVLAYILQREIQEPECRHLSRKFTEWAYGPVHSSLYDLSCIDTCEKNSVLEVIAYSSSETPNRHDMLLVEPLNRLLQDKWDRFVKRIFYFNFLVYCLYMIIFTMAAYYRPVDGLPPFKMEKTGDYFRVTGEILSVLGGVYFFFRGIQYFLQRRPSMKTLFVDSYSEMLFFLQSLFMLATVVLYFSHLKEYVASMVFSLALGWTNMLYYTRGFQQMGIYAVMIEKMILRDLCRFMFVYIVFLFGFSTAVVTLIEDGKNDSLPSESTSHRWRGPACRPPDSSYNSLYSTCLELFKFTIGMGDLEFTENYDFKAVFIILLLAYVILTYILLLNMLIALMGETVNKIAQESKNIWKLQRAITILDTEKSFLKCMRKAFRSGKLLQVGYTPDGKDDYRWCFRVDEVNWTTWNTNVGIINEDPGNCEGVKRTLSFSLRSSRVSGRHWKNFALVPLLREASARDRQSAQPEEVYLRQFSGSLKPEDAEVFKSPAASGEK
Ferritin light chain (Equus caballus), sequence (P02791 2-175 limits assumed): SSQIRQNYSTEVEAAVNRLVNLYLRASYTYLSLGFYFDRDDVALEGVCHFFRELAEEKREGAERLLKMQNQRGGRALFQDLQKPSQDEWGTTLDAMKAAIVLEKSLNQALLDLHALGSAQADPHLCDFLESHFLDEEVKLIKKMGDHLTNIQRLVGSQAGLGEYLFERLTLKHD
ATP-dependent DNA helicase Q1 (Homo sapiens), sequence (P46063 whole entry, looked up): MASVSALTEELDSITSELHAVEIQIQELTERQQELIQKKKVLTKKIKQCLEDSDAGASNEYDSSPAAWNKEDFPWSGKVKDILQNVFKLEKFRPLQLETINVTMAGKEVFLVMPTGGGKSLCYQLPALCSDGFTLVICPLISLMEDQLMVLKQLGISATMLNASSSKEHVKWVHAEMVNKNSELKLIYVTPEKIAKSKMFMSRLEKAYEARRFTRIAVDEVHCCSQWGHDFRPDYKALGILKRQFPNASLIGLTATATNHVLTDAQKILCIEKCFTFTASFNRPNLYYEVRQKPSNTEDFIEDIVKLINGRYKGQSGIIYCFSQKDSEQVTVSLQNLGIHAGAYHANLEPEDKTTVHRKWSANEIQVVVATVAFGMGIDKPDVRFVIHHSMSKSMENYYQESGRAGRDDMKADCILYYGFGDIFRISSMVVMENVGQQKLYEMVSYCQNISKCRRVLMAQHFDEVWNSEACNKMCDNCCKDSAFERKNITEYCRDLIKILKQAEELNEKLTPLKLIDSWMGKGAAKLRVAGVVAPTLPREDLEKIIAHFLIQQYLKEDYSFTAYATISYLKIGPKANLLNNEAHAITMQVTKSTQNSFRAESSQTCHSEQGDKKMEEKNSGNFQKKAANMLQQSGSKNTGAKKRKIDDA
Galactokinase (Homo sapiens), sequence (P51570 whole entry, looked up): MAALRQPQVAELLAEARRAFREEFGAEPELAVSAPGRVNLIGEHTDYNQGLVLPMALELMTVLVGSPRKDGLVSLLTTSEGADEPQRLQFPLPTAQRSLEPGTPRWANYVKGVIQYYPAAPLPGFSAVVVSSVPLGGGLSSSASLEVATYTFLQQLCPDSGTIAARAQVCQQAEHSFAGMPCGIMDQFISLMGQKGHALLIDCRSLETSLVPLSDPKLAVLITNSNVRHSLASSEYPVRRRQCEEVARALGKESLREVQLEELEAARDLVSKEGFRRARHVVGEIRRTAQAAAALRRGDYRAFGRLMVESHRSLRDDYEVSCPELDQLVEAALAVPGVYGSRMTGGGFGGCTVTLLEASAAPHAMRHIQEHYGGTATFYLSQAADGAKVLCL
Thyrotropin receptor (Homo sapiens), sequence (P16473 whole entry, looked up): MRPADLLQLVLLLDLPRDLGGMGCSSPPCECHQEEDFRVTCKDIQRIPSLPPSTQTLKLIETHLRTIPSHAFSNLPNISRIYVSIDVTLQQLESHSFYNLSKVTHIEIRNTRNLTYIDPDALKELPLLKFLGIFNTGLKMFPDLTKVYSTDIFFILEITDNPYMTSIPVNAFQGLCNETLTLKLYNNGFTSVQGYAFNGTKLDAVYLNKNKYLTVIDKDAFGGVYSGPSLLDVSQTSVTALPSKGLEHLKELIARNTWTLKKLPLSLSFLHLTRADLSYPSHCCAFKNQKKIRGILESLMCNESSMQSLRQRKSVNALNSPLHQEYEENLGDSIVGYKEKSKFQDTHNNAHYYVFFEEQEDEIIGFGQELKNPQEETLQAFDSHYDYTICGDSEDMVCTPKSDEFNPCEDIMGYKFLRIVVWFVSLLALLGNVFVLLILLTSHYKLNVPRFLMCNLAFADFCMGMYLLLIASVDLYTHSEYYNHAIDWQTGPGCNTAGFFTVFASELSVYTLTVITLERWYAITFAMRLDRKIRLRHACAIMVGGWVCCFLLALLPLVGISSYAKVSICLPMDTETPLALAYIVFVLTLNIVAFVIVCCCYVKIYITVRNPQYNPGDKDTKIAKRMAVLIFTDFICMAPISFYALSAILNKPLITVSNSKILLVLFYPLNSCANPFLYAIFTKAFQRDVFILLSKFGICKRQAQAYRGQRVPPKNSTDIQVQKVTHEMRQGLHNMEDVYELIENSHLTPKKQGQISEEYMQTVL
Thyrotropin-releasing hormone receptor (Homo sapiens), sequence (P34981 whole entry, looked up): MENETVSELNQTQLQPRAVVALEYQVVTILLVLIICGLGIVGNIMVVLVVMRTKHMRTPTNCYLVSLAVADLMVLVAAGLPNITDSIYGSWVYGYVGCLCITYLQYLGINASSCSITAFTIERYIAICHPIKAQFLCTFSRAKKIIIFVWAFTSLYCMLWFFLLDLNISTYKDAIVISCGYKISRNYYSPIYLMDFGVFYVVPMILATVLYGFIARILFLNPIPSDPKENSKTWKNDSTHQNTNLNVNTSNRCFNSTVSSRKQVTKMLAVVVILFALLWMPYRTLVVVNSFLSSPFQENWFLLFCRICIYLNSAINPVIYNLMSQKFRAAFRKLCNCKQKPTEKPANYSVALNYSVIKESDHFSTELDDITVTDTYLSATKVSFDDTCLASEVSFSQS
ATP-dependent 6-phosphofructokinase (Trypanosoma brucei brucei), sequence (O15648 whole entry, looked up): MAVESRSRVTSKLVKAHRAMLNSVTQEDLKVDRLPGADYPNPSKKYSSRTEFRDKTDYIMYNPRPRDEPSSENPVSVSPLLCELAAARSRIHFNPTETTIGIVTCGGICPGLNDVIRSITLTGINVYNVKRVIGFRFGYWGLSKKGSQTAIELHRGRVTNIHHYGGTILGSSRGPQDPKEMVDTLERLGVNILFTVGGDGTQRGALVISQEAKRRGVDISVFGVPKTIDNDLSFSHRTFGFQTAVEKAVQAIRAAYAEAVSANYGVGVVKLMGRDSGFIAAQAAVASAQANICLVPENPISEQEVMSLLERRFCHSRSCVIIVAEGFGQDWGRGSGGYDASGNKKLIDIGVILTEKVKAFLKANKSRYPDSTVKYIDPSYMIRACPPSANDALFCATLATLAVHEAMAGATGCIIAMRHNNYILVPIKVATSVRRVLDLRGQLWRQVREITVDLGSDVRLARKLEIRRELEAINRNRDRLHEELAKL
DNA repair nuclease/redox regulator APEX1 (Homo sapiens), sequence (P27695 whole entry, looked up): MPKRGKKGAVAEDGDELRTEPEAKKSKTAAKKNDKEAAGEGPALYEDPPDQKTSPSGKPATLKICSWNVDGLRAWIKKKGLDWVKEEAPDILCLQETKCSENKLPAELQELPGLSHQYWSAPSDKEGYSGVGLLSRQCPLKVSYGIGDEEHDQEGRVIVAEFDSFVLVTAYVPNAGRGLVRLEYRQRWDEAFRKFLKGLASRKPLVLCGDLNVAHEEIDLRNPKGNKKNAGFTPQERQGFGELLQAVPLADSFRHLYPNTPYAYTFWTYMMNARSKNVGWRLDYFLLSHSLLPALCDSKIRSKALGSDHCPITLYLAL

C[C@]12CC[C@H](OS(=O)(=O)O)CC1=CCC1C2CC[C@]2(C)C(=O)CC[C@@H]12 (some centres not stated)
inactive: Potency [1] | outcome [2] | Potency [3] | Potency [4] | Potency [5] | Potency [6] | Potency [7] | Potency [8] | Potency [9] | Potency [10] | outcome [11] | Potency [12] | Potency [13] | Potency [14] | Potency [15] | Potency [16] | outcome [17] | outcome [18] | Potency [19] | activation [20] 0.688% | outcome [21] | Potency [22] | Potency [23] | Potency [24] | Potency [25] | Potency [26] | activity, negative = inhibition ([27]; parasite line A) -6.88% | activity, negative = inhibition ([27]; parasite line B) 5.59% | Potency [28] | Potency [29] | Potency [30] | Potency [31] | Potency [32] | Potency [33] | Potency [34] | Potency [35] | Potency [36] | Potency [37] | Potency [38] | Potency [39] | Potency [40] | Potency [41]

— PubChem BioAssay (NCATS)
